The whole screen tested about 69,000 compounds, of which about 8,600 (12%) showed an effect of 50% or more. The list comes from a sample in which strong results are over-represented; it also holds similar structures and randomly drawn compounds.

For the test, the system named is Plasmodium berghei. Put plainly: Screen against P. berghei liver stage (PbLuc), transformed with Luciferase, at 10uM. The note with it: tested at 10 uM. It counts as functional, HepG2.
Turning to `Cc1ccn(-c2ccnc(N3CCN(c4ncccn4)CC3)n2)n1`, the INHIBITION is 44.9%.

With `CCc1cc(=O)[nH]c2nnc(SCC(=O)N3CCC(C)CC3)n12`, the INHIBITION is listed as 14.4%.

Regarding `COCCN1C(=O)CCC12CCC(NCc1cccnc1OC)CC2` (stereo unspecified), the INHIBITION was 34.6%.

Take `COc1ccc2[nH]cc(C3CCN(CCC(N)=O)CC3)c2c1`: the INHIBITION is on record as 36.6%.

For the molecule `Cc1cn(CC(=O)Nc2cc(C(C)(C)C)nn2C)cn1`, the INHIBITION was 16.9%.

Regarding `N#CCc1ccc(NC(=O)N[C@H](CO)Cc2ccc(O)cc2)cc1`, the INHIBITION is given as 11.6%.

For `CCC1C(=O)NCCN1c1cc(C)ncn1` (stereo unspecified), the INHIBITION is 26.8%.

With `O=C([C@@H]1COC[C@H]2CN(C3CCCCC3)C[C@H]21)N1CCOCC1`, the INHIBITION is on record as 7.7%.

On to `COc1cccc(CCC(=O)N2CCN(Cc3noc(C)n3)CC2)c1`, for which the INHIBITION came to -30.7%.

As for `Cc1ccc2nc(CN3CCC(O)(Cn4ccnc4)CC3)cc(O)c2c1`, the INHIBITION was found to be 43.4%.

In the case of `Cc1nn(C)c(Cl)c1C1CCCN1CC(=O)NC1CCCCC1` (stereo unspecified), the INHIBITION was 14.7%.

`O=C1CC(c2ccccc2)c2cnn(C3CCCC3)c2N1` (stereo unspecified): the INHIBITION was 68%.

Take `CCN(Cc1cccnc1)CC1(C)Cc2c(N)nc(N)nc2O1` (stereo unspecified): the INHIBITION worked out at 4.57%.

On to `Cn1c(=O)oc2ccc(Nc3ncc(C#N)cc3Cl)cc21`, for which the INHIBITION stood at 42.1%.

As to `Cn1cnnc1C1CCCN(C(=O)c2cc3ccccc3[nH]2)C1` (stereo unspecified), the INHIBITION was -8.11%.

On to `O=C(CN1CC(c2nc(C3CC3)no2)C1)NCc1ccc(F)cc1`, for which the INHIBITION turned out to be -50.7%.

Regarding `COCc1ccc(C(=O)N2CCC(Oc3ccccc3)(C(=O)O)CC2)o1`, the INHIBITION worked out at -11.6%.

In the case of `Cc1cn(-c2ccccc2)nc1NS(=O)(=O)c1cc(C(=O)O)sc1C`, the INHIBITION is 8.38%.

For `Cc1cccc(C(=O)N(C)C2CCN(c3ccccn3)CC2)c1C`, the INHIBITION worked out at 37.3%.

For the molecule `Cc1nc(CN(C)Cc2cnc(N3CCOCC3)s2)no1`, the INHIBITION was 32.1%.

Turning to `CN(Cc1ccc(C#N)cc1)C(=O)c1ccnc(OC2CCC2)c1`, the INHIBITION came out at 51.4%.

With `Cn1cc(CN2CCC[C@]3(C[C@H](Oc4ncccc4F)CO3)C2)cn1`, the INHIBITION is recorded as 31.5%.

With `CCCn1cc(NC(=O)c2ccc(N(C)CC)cc2)ccc1=O`, the INHIBITION turned out to be 46.6%.

For the molecule `O=S(=O)(C1CC1)N1CCc2onc(COc3ccccn3)c2C1`, the INHIBITION worked out at 61.5%.

With `COc1ccc(-c2nccn2CC(O)CN2CCCC2)c(F)c1` (stereo unspecified), the INHIBITION is 61.5%.

For `CCc1cnc(CN(C(C)=O)C2CCN(CCN3CCCCC3)C2)o1` (stereo unspecified), the INHIBITION is on record as 31.9%.

On to `COc1ccccc1C1CNCCN1C(=O)c1ccc(F)cc1` (stereo unspecified), for which the INHIBITION is 15.5%.

As to `C=C(C)CN1CCC(NC(=O)Nc2ccc(F)c(C(=O)NC)c2)CC1`, the INHIBITION came to 52.6%.

As for `CNC(=O)c1cc(NC(=O)NC2CC2)ccc1F`, the INHIBITION amounted to -0.514%.

With `COCCC(=O)N(CCC#N)c1ccc(C)c(C)c1`, the INHIBITION is recorded as 27%.

As for `COc1ncccc1C(=O)N1CC[C@H]2C[C@H](c3nnc(C)[nH]3)O[C@@H]2C1`, the INHIBITION is 15.4%.

Turning to `COc1ccc(-n2ccc(C(=O)N(C)C(C)C3(C)CC3)n2)cc1` (stereo unspecified), the INHIBITION is 29.1%.

Take `O=C(c1ccc(Cn2cnnn2)cc1)N1CC[C@H](CO)[C@H](O)C1`: the INHIBITION is reported as 22.5%.

For `Cc1noc(C)c1CN1CCc2ncnc(-c3ccccc3)c2CC1`, the INHIBITION is 53%.

As for `CC(C)[C@@H]1CN(c2ncc(F)cn2)C[C@H]1NC(=O)N(C)C`, the INHIBITION is recorded as 23.4%.

With `CC(NC(=O)NCC(F)(F)F)c1nncn1C` (stereo unspecified), the INHIBITION is 11.5%.

Turning to `CCN1CCN(C2CCN(Cc3nc(-c4ccoc4)no3)CC2)C1=O`, the INHIBITION was 26.3%.

With `COCCCN1CC2(CCN(Cc3cc(C(C)C)no3)CC2)CC1=O`, the INHIBITION is reported as 41.2%.

`CCOC(=O)N1CCN(C(=O)C(CC)n2cccn2)CC1` (stereo unspecified): the INHIBITION is given as 31.2%.

For `CC(C)c1cccc(N2CCCC3(CCC(=O)N(C4CC4)C3)C2)n1` (stereo unspecified), the INHIBITION worked out at 50.5%.

On to `CCCC1CCCN(Cc2csc(-c3cnn(C)c3)n2)CC1` (stereo unspecified), for which the INHIBITION worked out at 55.9%.

Take `Cc1nc(CNC(=O)N2CCN(c3ccc(Cl)cn3)CC2)sc1C`: the INHIBITION turned out to be 54.3%.

Take `CC(C)CC(=O)N1CCCn2cnc(CNS(C)(=O)=O)c2C1`: the INHIBITION is recorded as -3.33%.

For the molecule `NC1(CNC(=O)c2cc3ccccc3[nH]2)CCCC1`, the INHIBITION was -8.28%.

Regarding `CNS(=O)(=O)c1cccc(CNc2cc(C(F)(F)F)ccn2)c1`, the INHIBITION stood at 45.4%.

As to `CC(=O)N1CCCN(CCCc2ccccc2)CC1`, the INHIBITION came out at 15.2%.

With `Cc1nc(CN2CCN(C(=O)CCC(=O)c3ccccc3)CC2)no1`, the INHIBITION is recorded as -36.4%.

As for `Cc1ncsc1CN(C)C(=O)CC1CCOc2ccccc21` (stereo unspecified), the INHIBITION is -1.35%.

`COC(=O)c1cc(OCC2CCC2)cc(C(=O)NC2CCC(O)CC2)c1` (stereo unspecified): the INHIBITION is 7.12%.

In the case of `COc1c(CNCc2cccc(Cn3cncn3)c2)c(C)nn1C`, the INHIBITION was found to be -21.8%.

As for `CC(C)COCC1CN(C(=O)c2cscn2)Cc2ncn(C)c21` (stereo unspecified), the INHIBITION is 34.9%.

With `O=C(CCN1CCCC1)N1CC[C@@H](c2ccc3ccccc3c2)[C@H](O)C1`, the INHIBITION is 52.2%.

Consider `Cc1cc(F)ccc1-c1ccccc1CC1CNCCNC1=O` (stereo unspecified), for which the INHIBITION is listed as 71.2%.

Take `CC(c1ccncc1)N(C)C(=O)NCCOc1ccc(C#N)cc1` (stereo unspecified): the INHIBITION is on record as 34.7%.

For the molecule `CCN1CCN(C)C2(CCN(Cc3ccc(C)o3)CC2)C1=O`, the INHIBITION was found to be -93.5%.

With `CCc1c(C(=O)O)nnn1-c1cccc(C)c1C`, the INHIBITION is reported as 6.09%.

For the origin of these results see ChEMBL document CHEMBL4513216, “Probing the Open Global Health Chemical Diversity Library for Multistage-Active Starting Points for Next-Generation Antimalarials” (ACS Infect Dis, 2020).
